Shown is part of a subset that was picked to be rich in hits.
nsP2pro inh: Primary qHTS for inhibitors of NSP2Pro chikungunya virus (CHIKV). Polyprotein P1234 (Chikungunya virus (strain S27-African prototype)), Q8JUX6. FRET peptide cleavage, nsP2pro, fluorescence 1 h. Potency, µM (top dose mostly 24.9 µM), hits mostly inhibitors. actives 1.1% (n = 31,000); also: nearly all actives have a fitted effect of over 60% in size
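FRET cleavage of 2.5 uM peptide 2 by 150 nM CHIKV protease domain at pH 8.0 (Tris, Tween 20). Compounds at 7 concentrations (up to 25 uM) preincubated 15 min. Fluorescence read after 1 h at room temperature.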
CHIKV nsP2 cell: Secondary cell base assay for inhibitors of NSP2Pro Chikungunya virus (CHIKV); shares compounds with nsP2pro inh; cell-based CHIKV nsP2 protease reporter assay; Potency, µM (highest dose often 51.1 µM), actives largely listed as inhibitors; actives 10% (n = 450); also: nearly all actives have a fitted effect of over 70% in size
CHIKV NSP2 FL: Selectivity profile for inhibitors of NSP2Pro chikungunya virus (CHIKV): Full length NSP2 enzyme counterscreen (CHIKV-NSP2); shares compounds with nsP2pro inh; Full-length CHIKV NSP2 protease enzymatic counterscreen; Potency, µM (top dose mostly 50.7 µM), most hits filed as inhibitors; actives 39% (n = 410); also: nearly all actives have a fitted effect of over 65% in size
Furin counterscr: Selectivity profile for inhibitors of NSP2Pro chikungunya virus (CHIKV): Human furin counterscreen; shares compounds with nsP2pro inh; Recombinant human furin enzymatic counterscreen, fluorogenic substrate; Potency, µM (doses to about 50.6 µM), hits mostly inhibitors; actives 6% (n = 410)
Target sequence (P09958 whole entry, looked up): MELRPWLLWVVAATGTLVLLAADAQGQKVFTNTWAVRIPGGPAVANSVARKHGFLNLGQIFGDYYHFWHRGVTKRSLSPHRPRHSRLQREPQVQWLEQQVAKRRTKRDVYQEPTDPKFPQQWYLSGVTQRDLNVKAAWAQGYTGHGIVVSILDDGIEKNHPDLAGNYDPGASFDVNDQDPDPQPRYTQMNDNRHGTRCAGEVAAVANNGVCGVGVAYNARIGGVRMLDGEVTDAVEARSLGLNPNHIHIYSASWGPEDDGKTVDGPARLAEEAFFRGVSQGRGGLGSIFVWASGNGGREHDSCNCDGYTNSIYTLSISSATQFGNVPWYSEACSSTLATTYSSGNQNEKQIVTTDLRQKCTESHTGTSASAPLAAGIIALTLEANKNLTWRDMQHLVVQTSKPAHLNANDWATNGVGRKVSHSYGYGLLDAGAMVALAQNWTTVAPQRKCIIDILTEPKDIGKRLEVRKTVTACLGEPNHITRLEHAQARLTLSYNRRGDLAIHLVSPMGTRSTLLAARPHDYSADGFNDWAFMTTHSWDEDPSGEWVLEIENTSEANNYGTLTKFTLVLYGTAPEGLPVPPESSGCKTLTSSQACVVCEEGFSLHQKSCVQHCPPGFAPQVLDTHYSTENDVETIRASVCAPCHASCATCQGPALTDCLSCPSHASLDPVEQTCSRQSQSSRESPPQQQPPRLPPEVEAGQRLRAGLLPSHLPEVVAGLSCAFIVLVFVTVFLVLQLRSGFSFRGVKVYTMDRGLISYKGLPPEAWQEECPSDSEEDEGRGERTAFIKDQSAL
nsP2 NS23 pep: Selectivity profile for inhibitors of NSP2Pro chikungunya virus (CHIKV): Endogenous NS2/3 peptide Counterscreen; shares compounds with nsP2pro inh; actives 34% (n = 410); Purified CHIKV nsP2 protease, endogenous NS2/3 peptide cleavage; AID 1964103, 2024; Potency, µM (highest dose often 51 µM), hits mostly inhibitors; also: nearly all actives have a fitted effect of over 55% in size
Papain cs: Selectivity profile for inhibitors of NSP2Pro chikungunya virus (CHIKV): Papain Counterscreen; shares compounds with nsP2pro inh; purified papain protease activity, enzymatic inhibition; Potency, µM (titrated, usually from 51 µM), usual class: inhibitors; actives 5% (n = 410); AID 1964104, 2024
nsP2pro conf qHTS: Confirmatory qHTS for inhibitors of NSP2Pro chikungunya virus (CHIKV). shares compounds with nsP2pro inh. CHIKV nsP2 protease enzymatic activity, qHTS. AID 1964105, 2024. Potency, µM (doses to about 25.5 µM), actives largely listed as inhibitors. actives 43% (n = 410); also: nearly all actives have a fitted effect of over 75% in size
HCV NS3 4A cs: Selectivity profile for inhibitors of NSP2Pro chikungunya virus (CHIKV): NS34A-HCV Counterscreen | Potency, µM (doses to about 50.9 µM), actives largely listed as inhibitors | actives 20% (n = 410) | HCV NS3/4A protease biochemical counterscreen | shares compounds with nsP2pro inh; also: nearly all actives have a fitted effect of over 55% in size
Each line names hits and unclear results; the compound was inactive in the other large screens (follow-up assays come after a bar, where shown); ! = not confirmed by another sample. Calls follow the shape of the full dose curve.

COCC1CN(C2CCC2)CC12CCN(C(=O)c1ccsc1)CC2 (stereo not drawn)	none
COc1ccc(NC(=O)N2CC(N(CC(C)C)C3CCOCC3)C2)cc1F	none
Cc1nc2ccn(Cc3cccs3)c(=O)c2cc1C(=O)N1CCN(c2ccc(F)cc2)CC1	none
COc1ccccc1OCCNCC(O)CCOc1cccc2[nH]c3ccccc3c12 (stereo not drawn)	none
Cc1ccc(C)c(N2CCN(S(=O)(=O)c3csc(C(N)=O)c3)CC2)c1	none
COc1ccc(-c2nc3ccccc3o2)cc1NC(=O)CSc1ccc(Cl)cc1	none
CC(C)NC(=O)CCc1cc2n(n1)CCN(C(=O)[C@H]1CCCO1)C2	none
O=C(NCCCc1cnc[nH]1)NCCCN(Cc1ccc(Cl)c(Cl)c1)c1ccc(Br)cn1	none
COC(=O)CNC(=O)c1nc(-c2ccccc2OC)c2cnccn12	none
O=c1c(-n2ccnn2)c[nH]n1-c1cc(N2CCOCC2)ncn1	none
Cc1ccc(C)c(CN2CCC(CNC(=O)C(CC(C)C)N3Cc4ccccc4C3=O)CC2)c1 (stereo not drawn)	none
Cc1cccc(NC(=O)CSc2nc3ccccc3nc2N2CCC(C)CC2)c1	none
COC(=O)c1ccccc1C(=O)N1CCNC(=O)C1Cc1ccccc1 (stereo not drawn)	none
CC1=CC[C@]2(C(=O)O[C@@H]3O[C@H](CO[C@@H]4O[C@H](CO)[C@@H](O[C@@H]5O[C@@H](C)[C@H](O)[C@@H](O)[C@H]5O)[C@H](O)[C@H]4O)[C@@H](O)[C@H](O)[C@H]3O)CC[C@]3(C)C(CCC4[C@@]5(C)C[C@@H](O)[C@H](O)[C@@](C)(CO)C5CC[C@]43C)C2C1C (stereo partly drawn)	none
Cc1ccc(CS(=O)(=O)c2ncc(Cl)c(C(=O)Nc3nc4ccc(F)cc4s3)n2)cc1	none
CCC(C)C(N)C1=NC(C(=O)N[C@@H](CC(C)C)C(=O)N[C@H](CCC(=O)O)C(=O)N[C@H](C(=O)N[C@H]2CCCCNC(=O)[C@H](CC(N)=O)NC(=O)[C@@H](CC(=O)O)NC(=O)[C@H](Cc3cnc[nH]3)NC(=O)[C@@H](Cc3ccccc3)NC(=O)[C@H]([C@@H](C)CC)NC(=O)[C@@H](CCCN)NC2=O)[C@@H](C)CC)CS1 (stereo partly drawn)	nsP2pro inh 0.216µM! | CHIKV nsP2 cell inactive | CHIKV NSP2 FL 0.142µM | Furin counterscr 7.98µM | nsP2 NS23 pep 1.13µM | Papain cs 3.18µM | nsP2pro conf qHTS 0.219µM | HCV NS3 4A cs 7.98µM
CCc1ccc(C2CC(=O)Nc3cc4c(cc32)OCO4)cc1 (stereo not drawn)	none
CCOC(=O)c1ccc(NC2CCCCC2)c(N)c1	none
O=C(NCC(=O)N1CCCC1)Nc1ccc2ccccc2c1	nsP2pro inh inconclusive | CHIKV nsP2 cell inactive | CHIKV NSP2 FL inconclusive | Furin counterscr inactive | nsP2 NS23 pep inactive | Papain cs inactive | nsP2pro conf qHTS inactive | HCV NS3 4A cs inactive
COC(=O)c1c(NC(=O)CCCOc2cccc(C)c2)sc2c1C(C(=O)OC)CC2 (stereo not drawn)	nsP2pro inh 1.9µM | CHIKV nsP2 cell 14.6µM! | CHIKV NSP2 FL 18.3µM | Furin counterscr inactive | nsP2 NS23 pep 5.17µM | Papain cs inactive | nsP2pro conf qHTS 2.52µM | HCV NS3 4A cs inactive
Cc1noc(-c2ccco2)c1C(=O)NCc1cccc(Cl)c1	none
CCn1cnc2c(NCCc3cccnc3)nc(C#N)nc21	none
COCC1CN(Cc2ccc(Br)s2)CC12CCNCC2 (stereo not drawn)	nsP2pro inh inconclusive | CHIKV nsP2 cell inconclusive | CHIKV NSP2 FL inconclusive | Furin counterscr inactive | nsP2 NS23 pep inconclusive | Papain cs inactive | nsP2pro conf qHTS inconclusive | HCV NS3 4A cs inconclusive
COc1ccc(S(=O)(=O)N(Cc2nc(-c3ccc(C)cc3)no2)C2CCCCC2)cc1	none
Cn1c(NCc2cccc(Cl)c2)nc2ccccc21	none
CC(=O)N1c2ccc(S(=O)(=O)N(C)CC(=O)N(Cc3ccccc3)C(C)C)cc2CC1C (stereo not drawn)	none
Cc1nn(-c2ccccc2)c2c1C(C(C)C)N(C1CCCN(C(=O)c3ccccc3F)C1)C2=O (stereo not drawn)	none
CCCC(Nc1nc(-c2ccc(NC(=O)NCC)c(OC)c2)ncc1C)c1cccnc1 (stereo not drawn)	none
COc1ccc(-c2cc(=O)c3c(O)cc(O)cc3o2)cc1O	none
C=CC(C)(C)c1[nH]c2ccccc2c1C1=C(O)C(=O)C(c2c[nH]c3c(CC=C(C)C)cccc23)=C(O)C1=O	nsP2pro inh inconclusive | CHIKV nsP2 cell inactive | CHIKV NSP2 FL inactive | Furin counterscr inactive | nsP2 NS23 pep inactive | Papain cs 2.6µM | nsP2pro conf qHTS inactive | HCV NS3 4A cs 4.1µM
CC(C)(C)OC(=O)N1CCN(c2ccc(NCc3ccc(-c4ccc(C(C)(C)C)cc4)o3)cc2)CC1	none
CCOC(=O)c1c2c3c(cccc3[nH]c1=O)C(=O)c1ccccc1-2	nsP2pro inh inconclusive | CHIKV nsP2 cell inactive | CHIKV NSP2 FL inactive | Furin counterscr inactive | nsP2 NS23 pep inactive | Papain cs inactive | nsP2pro conf qHTS inactive | HCV NS3 4A cs inactive
CC(C)=CCCC1(C)C=Cc2c(c(C)cc3c2[nH]c2ccccc23)O1 (stereo not drawn)	none
CC1(C)CCCC2(C)c3c4c(c(=O)oc(=O)c3=CCC12)=CCC1C(C)(C)CCCC41C (stereo not drawn)	none
O=S(=O)(Nc1ccc(O)c2ncccc12)c1ccccc1F	none
CCN1C(=O)Cc2cc(C(=O)NCc3c(C)cc(C)cc3C)ccc21	none
COc1cccc(-c2nnnn2[C@H]2CO[C@H]3[C@@H]2OC[C@@H]3NC(=O)C2CCCCC2)c1	none
N#Cc1ccc(CN2CCCC3(CC(c4cccnc4)=NO3)C2)cc1 (stereo not drawn)	none
CC(C)(C)OC(=O)N1CCN(c2ccc(NCc3ccc(-c4cc(C(F)(F)F)cc(C(F)(F)F)c4)o3)cc2)CC1	none
CN(C)CC1(O)CCC2(CCN(C(=O)c3cccn3C)CC2)CC1	none
Cc1cc(Nc2ccccc2C(=O)O)ccc1Cl	nsP2pro inh 3.5µM | CHIKV nsP2 cell inactive | CHIKV NSP2 FL 13µM | Furin counterscr inactive | nsP2 NS23 pep inconclusive | Papain cs inconclusive | nsP2pro conf qHTS 2µM | HCV NS3 4A cs inactive
O=C(NCc1ccccc1)c1cn(C2CNC2)nn1	none
Cc1ccc(NC(=O)Nc2ccc3c(c2)N(C)C(=O)c2ccccc2S3)c(C)c1	none

Compound activity: PubChem, National Center for Advancing Translational Sciences (NCATS)
